# Screens as filed in PubChem.
# Rpn11 block = blocks the human proteasome subunit Rpn11; 360,000 compounds, 0.59% hits; O00487; inhibition, % at 20 µM; human 26S proteasome, Ub4-pepOG fluorescence polarization; 20S core pre-blocked with epoxomicin;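 active = inhibition at 20 µM, scaled to each plate's controls, above about 33%, limit read from the data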
# Target sequence (O00487 whole entry, looked up): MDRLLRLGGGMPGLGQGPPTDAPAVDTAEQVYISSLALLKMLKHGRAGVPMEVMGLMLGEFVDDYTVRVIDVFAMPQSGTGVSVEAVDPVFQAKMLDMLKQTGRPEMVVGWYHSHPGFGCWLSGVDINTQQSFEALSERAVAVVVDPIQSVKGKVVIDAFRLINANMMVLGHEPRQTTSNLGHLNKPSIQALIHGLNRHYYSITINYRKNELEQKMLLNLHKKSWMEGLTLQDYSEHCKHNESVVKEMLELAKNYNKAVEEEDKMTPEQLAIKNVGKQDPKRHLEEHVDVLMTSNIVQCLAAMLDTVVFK
# TPT1 inhibitor = blocks Candida albicans tRNA 2'-phosphotransferase; recombinant caTPT1, FP RNA substrate dephosphorylation; inhibition, % at 5 µM; 300,000 compounds, 0.81% hits;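 active = inhibition above the mean of all tested compounds plus 3 SD, set per screening campaign, cut at about 24% in these data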;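 also: plate controls were DMSO alone for no effect and ferristatin control at 100 nM for full effect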
# GRIN3A LBD mod = modulators (binders) of human NR3A ligand-binding domain; AID 1259313; 340,000 compounds, 2.5% hits; NR3A LBD differential scanning fluorimetry, Tm shift; 0% = protein alone, 100% = glycine-bound protein; Tm shift relative to glycine control, % at 25 µM;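 active = melting temperature shift of at least 10% of the positive control shift, at one fixed dose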
# dFosB act = mouse delta FosB homodimer activation | P13346 | activation, % at 25 µM | AID 493131 | purified delta FosB, TAMRA-CDK5 oligo fluorescence polarization; percent of positive-control signal above neutral wells | 340,000 compounds, 0.99% hits;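 active = mean activation above about 17%, with every replicate also reaching it, limit read from the data, passing the limit was not always enough; inconclusive = only one of the two conditions met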
# EBNA-1 inhibitor = blocks EBNA-1 binding to DNA | inhibition, % at 14.8 µM | EBNA-1 DNA binding, fluorescence polarization | 300,000 compounds, 0.34% hits | AID 1950; in the data active = inhibition above about 28%
# ZTA DNA inh = blocks Epstein-Barr virus ZTA, an EBNA-1 counter-screen | 320,000 compounds, 0.15% hits | P03206 | inhibition, % at 11 µM | ZTA-DNA binding, fluorescence polarization; in the data active = inhibition above about 33%
# Target sequence (P03206 whole entry, looked up): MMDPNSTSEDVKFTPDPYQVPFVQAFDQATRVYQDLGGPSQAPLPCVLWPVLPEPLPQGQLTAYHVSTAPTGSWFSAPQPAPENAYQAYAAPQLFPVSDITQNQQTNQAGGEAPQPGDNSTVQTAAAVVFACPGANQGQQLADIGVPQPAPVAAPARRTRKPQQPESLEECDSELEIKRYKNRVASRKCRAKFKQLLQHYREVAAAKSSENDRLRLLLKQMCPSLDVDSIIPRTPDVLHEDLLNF
# EBNA-1 inh conf = EBNA-1 (EBV) inhibition, confirmation | shares compounds with EBNA-1 inhibitor | Recombinant EBNA-1 DBD, Cy5-DNA fluorescence polarization | inhibition, % at 14.8 µM | AID 2292 | 830 compounds, 35% hits;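 active = mean inhibition across replicates above a set limit taken from the earlier primary screen, cut at about 28% in these data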;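 also: plate controls were EBNA-1 protein with DMSO for no effect and wells lacking EBNA-1 for full effect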
# ZTA DNA inh trip = ZTA (EBV) inhibition, triplicate counter-screen | shares compounds with EBNA-1 inhibitor | Zta-ZRE DNA binding, Cy5 fluorescence polarization | 830 tested, under 10 active | inhibition, % at 11.1 µM;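 active = mean inhibition over triplicates above a set limit taken from the primary EBNA-1 screen, cut at about 37% in these data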;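 also: purified full length Zta protein with Cy5 labeled ZRE DNA probe; 0% = Zta with DMSO and 100% = wells lacking Zta protein; inhibitors lower polarization by freeing the labeled DNA probe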
# * = called active by the depositor; ? = inconclusive; . = not tested or not shown; + = active, no number. The list is not random: actives were taken first. Their share in the collection is about 4.5%.
SMILES,Rpn11 block,TPT1 inhibitor,GRIN3A LBD mod,dFosB act,EBNA-1 inhibitor,ZTA DNA inh,EBNA-1 inh conf,ZTA DNA inh trip
O=C(Nc1cccc(-c2cnc3ccccc3n2)c1)c1ccccc1,-2,0,-4,0,40*,-5,7,-3
O=C(N/N=C/c1ccc(COc2ccc(Br)cc2)o1)c1ccco1,5,-3,-20,-8,59*,-14,6,2
COc1cc(NC(=O)COC(=O)/C=C/c2ccccc2Cl)cc(OC)c1,6,-1,3,-2,69*,9,30*,13
CCOc1ccc(NC(=O)c2nnn(CC(=O)Nc3ccccc3OCC)c2N)cc1,-6,-3,-2,-7,20,2,.,.
Cc1ccc(-c2nc3ccccc3o2)cc1NC(=S)NC(=O)c1cccs1,3,-2,0,-12,36*,5,16,1
COc1ccc(S(=O)(=O)N2CCOCC2)cc1NC(=O)c1cccc(Cl)c1,-14,2,1,-8,41*,9,20,-7
COc1cc(/C=N/O)ccc1Oc1ccc([N+](=O)[O-])cc1[N+](=O)[O-],3,-3,-16,-3,-6,-13,.,.
COc1ccc(NC(=S)NNC(=S)Nc2cccc(C(F)(F)F)c2)cc1,3,-2,34*,12,169*,-4,83*,1
O=C(COC(=O)[C@@H]1CCCN1S(=O)(=O)c1ccc(Cl)cc1)NC12CC3CC(CC(C3)C1)C2,-3,1,-2,-21,-2,-2,.,.
COC(=O)c1cc(Nc2cc(C)c3ccc(O)cc3n2)cc(C(=O)OC)c1,2,-5,-4,12,39*,-9,48*,3
CN(C)CCNC(=O)/C=C/c1cn(-c2ccccc2)nc1-c1cc2ccccc2oc1=O,2,2,0,0,-8,-5,.,.
CN(Cc1ccccc1)S(=O)(=O)c1ccc(Cl)c(C(=O)NCc2ccc3c(c2)OCO3)c1,-3,6,9,?,37*,10,-8,4
CCc1ccc(NC(=O)CCn2c(=O)c3cccn3c3ccccc32)cc1,17,-1,-16,-5,7,-6,.,.
O=C(Nc1cccc(C(=O)Nc2ccc(Br)cc2)c1)c1ccccc1,1,2,27*,0,33*,18,26,0
CC(=O)NC(C)(c1ccccc1)c1nc(-c2ccc(N(C)C)cc2)cs1 (stereo not given),0,.,.,.,.,.,.,.
CCOc1ccc(NC(=O)CCC(=O)N/N=C/c2ccc3c(c2)OCO3)cc1,-3,-1,0,2,35*,2,18,2
CN(C)CCNC(=S)Nc1ccc(-c2nc3ccccc3[nH]2)cc1,1,1,5,8,-15,1,.,.
Cc1cc(C(=O)OCC(=O)Nc2nc(-c3ccccc3)cs2)c(C)o1,-2,1,-4,0,34*,7,10,-10
O=C(Cc1ccccc1)Nc1ccccc1C(=O)N1CCCCCC1,-15,0,-1,-1,-3,-12,.,.
O=C(N/C(=C\c1ccc(Br)cc1)c1nc2ccccc2[nH]1)c1ccco1,-6,0,-5,-7,49*,9,33*,2
O=C(O)CC(C(=O)Nc1ccc(F)cc1)C1CCCO1 (stereo not given),-4,-1,0,-2,4,-8,.,.
CCOc1ccccc1N(CC(=O)Nc1ccc(OC)cc1)S(=O)(=O)c1ccccc1,-1,-4,0,-5,28*,-12,-3,-3
CC(C)Cn1c(N)c(C(=O)COC(=O)c2ccc3c(c2)OCCO3)c(=O)n(C)c1=O,-4,3,0,8,29*,-2,32*,5
Cc1nc2nc(-c3ccccc3)nn2c(C)c1C,-2,2,-4,7,+,-3,2,-3
Cc1cc(C(F)(F)F)nn1CC(=O)NNC(=S)Nc1ccc(Cl)cc1,-6,-2,-1,-2,3,-1,.,.
SMILES,Rpn11 block,TPT1 inhibitor,GRIN3A LBD mod,dFosB act,EBNA-1 inhibitor,ZTA DNA inh,EBNA-1 inh conf,ZTA DNA inh trip
CCCCN(C(=O)NCCCCCCNC(=O)N(CCCC)C1CCS(=O)(=O)C1)C1CCS(=O)(=O)C1 (stereo not given),-7,-1,-1,-3,-5,7,.,.
COc1ccc(C(=O)Nc2ccc(Oc3ncnc4sc(-c5ccccc5)cc34)cc2)cc1OC,-3,3,-3,-7,-2,9,.,.
CC(=O)c1cccc(NC(=O)c2cc(-c3cccs3)on2)c1,9,4,1,1,-9,4,.,.
O=C(Nc1ccccc1F)c1cc2c(s1)-c1ccccc1S(=O)(=O)C2,-1,-1,0,3,53*,-2,57*,-1
Cc1ccc(CSc2nnc(SCC(=O)N/N=C/c3c(C)nn(-c4ccccc4)c3C)s2)cc1,-3,-4,-5,-9,2,-3,.,.
O=C(Nc1ncc(S(=O)(=O)c2ccc([N+](=O)[O-])cc2)s1)c1cccnc1,6,-2,0,-3,1,-11,.,.
CCN(CC)S(=O)(=O)c1ccc(C(=O)NN(C)C2=NS(=O)(=O)c3ccccc32)cc1,0,-1,-3,-6,36*,-2,2,-11
O=c1[nH]c(CN2CCN(S(=O)(=O)c3ccc4ccccc4c3)CC2)nc2ccccc12,2,-2,0,10,84*,23,122*,4
CCc1noc(C)c1C(=O)Nc1cc(S(=O)(=O)N2CCOCC2)ccc1OCC(F)(F)F,-6,2,1,1,79*,4,-8,-15
O=C(c1cc2cc(Br)ccc2s1)N1CCOCC1,3,-2,2,0,2,-1,.,.
CCCN(CC(=O)Nc1ccc(C(N)=O)cc1)CC(=O)Nc1ccc(Cl)cc1Cl,5,5,-13,7,29*,0,10,7
COc1ccc(NC(=O)COc2ccc(S(=O)(=O)N3CCOCC3)cc2C)cc1OC,-2,-2,0,-16,-3,3,.,.
CCOC(=O)CSc1ccc(-c2nc3ccccc3[nH]2)cn1,-4,2,-6,-8,-3,-4,.,.
CCOc1ccc2oc(C(=O)NNC(=O)c3ccccc3O)c(C)c2c1,-4,1,-8,16,73*,-11,6,1
